# Measurements published in PubChem BioAssay (Tox21).
# Inconclusive results are not listed. Active and inactive are the calls of the source. Calls follow the shape of the dose curve; as a rule, active = well fitted cell-killing curve with a large enough effect in the repeat runs; inconclusive = weak or mixed curves, or effect the other way; inactive = flat fitted curve, though single readings scatter.
# Experiment: qHTS assay to identify small molecule antagonists of the retinoid acid receptor (RAR) signaling pathway - cell viability counter screen (AID 1159551); also: nearly all actives have a fitted effect of over 35% in size
# Details: C3RL4 cells viability, ATP luminescence (CellTiter-Glo), 6 h; series mostly up to 92.4 µM; activity change, negative = cytotoxicity: at the top concentration
# Excerpt: U.S. Tox21 Program National Center for Advancing Translational Sciences [NCATS] NIH Chemical Genomics Center [NCGC] U.S. Environmental Protection Agency [EPA] National Institutes of Environmental Health Sciences [NIEHS] National Toxicology Program [NTP] U.S. Food and Drug Administration [FDA] Tox21 Assay Overview: All-trans Retinoic acid (atRA) is the potent natural metabolite of retinol and plays an important role in normal embryonic development and maintenance of cellular phenotype in adult animals. atRA is the activating ligand for the retinoic acid receptors (RARs) which form heterodimers with retinoid X receptors (RXRs) on the retinoic acid response element (RARE). Through activation of the RAR/RXRs nuclear receptors, atRA regulates the transcription of a large number of protein-coding genes and regulatory RNAs. Intracellular levels of atRA are controlled by the retinol signaling pathway (RSP) that regulates the biosynthesis and catabolism of atRA to maintain physiological levels. Chemicals that interfere with the RSP can cause abnormal intracellular levels of atRA and therefore are potential developmental toxicants. To assess compounds for the potential adverse effect on embryonic development through interfering with retinol signaling, a cell-based RARE luciferase reporter gene assay was used. C3RL4 cell line (OARSA/CFSAN/FDA, Laurel, MD) was used to screen Tox21 10K compound library for identifying inhibitors of the RSP. Also cytotoxicity was assessed by determining the viability of cells based on the quantitation of ATP.
# Tox21 Assay Protocol Summary: C3RL4 cells were seeded at 1,000/well in 4 uL of assay medium into white solid 1,536-well tissue culture plates (Greiner Bio-One North America Inc. Monroe, NC) using a Multidrop Combi (Thermo Scientific, Waltham, MA) dispenser. After incubation at 37 C and 5% CO2 for an overnight, 23 nL of compounds dissolved in DMSO, positive control or DMSO only were transferred by a Pintool station (Kalypsys, San Diego, CA). One ul of 1 uM (final concentration) of Retinol was added right after the compound addition by using a Flying Reagent Dispenser (FRD) (Aurora Discovery, San Diego, CA). After 6 hr incubation at 37 C and 5% CO2, 5 uL of CellTiter-Glo reagent (Promega Corporation, Madison, WI) was added to each assay plate using an FRD. Luminescence was quantified on a ViewLux plate reader (PerkinElmer, Waltham, MA) after 30 min incubation at room temperature.
# % is scaled to controls: 0 for no effect and ±100 for the full control effect.
row,SMILES,"activity change, negative = cytotoxicity"
1,O=C(C1CCCCC1)N1CC(=O)N2CCCc3ccccc3C2C1 (stereo not given),0.782% [at 42.5 µM] (inactive)
2,COc1cc(C)c(Cc2cnc(N)nc2N)cc1OC,2.16% [at 42.5 µM] (inactive)
3,COc1cc(CNC(=O)CCCC/C=C/C(C)C)ccc1O,1.51% (inactive)
4,CC(=O)OCC(=O)[C@@]1(O)CC[C@H]2[C@@H]3CCC4=CC(=O)C=C[C@]4(C)[C@@]3(F)[C@@H](O)C[C@@]21C,-1.1% [at 42.5 µM] (inactive)
5,Cc1c(N=C=O)cccc1N=C=O,2.13% (inactive)
6,CCN(CCCCOC(=O)c1ccc(OC)c(OC)c1)C(C)Cc1ccc(OC)cc1 (stereo not given),0.133% [at 42.5 µM] (inactive)
7,CC(C)(C)c1cc(C=O)cc(C(C)(C)C)c1O,1.85% [at 42.5 µM] (inactive)
8,CCc1ccc2c(c1)C(=O)c1ccccc1C2=O,-6.53% (inactive)
9,CCn1nc(Cc2ccccc2)cc1C1CCN(C[C@H]2C[C@H](N(C)[C@@H](C(=O)O)C(C)C)C[C@@H]2c2cccc(F)c2)CC1,2.32% (inactive)
10,O=C(O)CCc1nc2ccccc2[nH]1,0.588% [at 42.5 µM] (inactive)
11,O=C1C=CCCC1,4.46% (inactive)
12,C=CC(=O)OCCCCCCCCCC,2.68% (inactive)
13,O=C(OCCN1CCOCC1)c1cccnc1Nc1cccc(C(F)(F)F)c1,-2.85% [at 42.5 µM] (inactive)
14,Nc1nc(Cl)nc2c1ncn2[C@H]1C[C@H](O)[C@@H](CO)O1,6.23% (inactive)
15,CC(C)=CCC/C(C)=C/C=N/O,1.71% (inactive)
16,CC(C)(C)N,2% (inactive)
17,COc1cccc([C@H](O)C2CCN(CCc3ccc(F)cc3)CC2)c1OC,-0.636% (inactive)
18,O=[N+]([O-])c1cccc(I)c1,4.41% (inactive)
19,O=[N+]([O-])c1ccc(Cl)cc1Cl,1.83% (inactive)
20,C1CCN(CN2CCCCC2)CC1,0.743% (inactive)

row,SMILES,"activity change, negative = cytotoxicity"
1,COC(=O)Cc1cccc2ccccc12,3.09% (inactive)
2,CC(C)Cc1nccs1,3.41% (inactive)
3,CC(C)(O)C(=O)O,3.13% (inactive)
4,CCCc1ccc(OC)cc1,4.53% (inactive)
5,Cc1c(Nc2ncccc2C(=O)O)cccc1C(F)(F)F,3.16% [at 42.5 µM] (inactive)
6,C/C(=C(\CCO)SS/C(CCO)=C(\C)N(C=O)Cc1cnc(C)nc1N)N(C=O)Cc1cnc(C)nc1N,1.24% [at 42.5 µM] (inactive)
7,O=C1CCCN1CCO,-0.81% (inactive)
8,CCCCOC(=O)CC#N,-0.105% (inactive)
9,O=C(OC1C[C@H]2CC[C@@H](C1)[N+]21CCCC1)C(O)(c1ccccc1)c1ccccc1 (stereo not given in full),-0.0811% [at 42.5 µM] (inactive)
10,Sc1nc(S)nc(S)n1,6.18% [at 42.5 µM] (inactive)
11,CC1(COc2ccc(CC3SC(=O)NC3=O)cc2)CCCCC1 (stereo not given),2.11% [at 42.5 µM] (inactive)
12,Cc1nc2sccn2c(=O)c1CCN1CCC(=C(c2ccc(F)cc2)c2ccc(F)cc2)CC1,1.79% [at 42.5 µM] (inactive)
13,OCCCO,0.192% (inactive)
14,CC(Cc1ccccc1)(NC(=O)CN)c1ccccc1 (stereo not given),-0.502% [at 42.5 µM] (inactive)
15,O=C(O)c1cccc(C(=O)O)c1C(=O)O,1.62% (inactive)
16,CCCCC(CC)COCCC#N (stereo not given),-1.26% (inactive)
17,[O-][n+]1ccc(Cl)cc1,2.12% (inactive)
18,N#Cc1ccc(CC(=O)c2cccc(C(F)(F)F)c2)cc1,0.687% (inactive)
19,O=C(NC1CCN(CCc2c[nH]c3ccccc23)CC1)c1ccccc1,-2.38% [at 42.5 µM] (inactive)
20,C/C(=C\C(C)CC(C)CC(C)C)C1CC(=O)OC1=O (stereo not given),-2.46% (inactive)
